Results from PubChem BioAssay (NCI).
The panel holds about 83,000 compounds, 20% with a hit somewhere; the sample as a whole holds those more often.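 For each line, cells grew in 96-well plates with the test compound present at a single concentration for 48 hours.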 Values without a mark were called inactive. Calls of active or inactive are those of the source. The calls were made as follows: active = growth percent below 10; inactive = the rest.

How the values were obtained:
Test in all cases: NCI-60 one-dose screen, 48 h (100 = growth as untreated, 0 = no growth, -100 = all killed)
Conditions in all cases: 10 µM unless noted
NCI-H23 lung = tested on: NCI-H23 lung
NCI-H226 lung = tested on: NCI-H226 lung
NCI-H322M lung = tested on: NCI-H322M lung
HOP-62 NSCLC = tested on: HOP-62 NSCLC
NCI-H460 lung = tested on: NCI-H460 lung
HOP-92 NSCLC = tested on: HOP-92 NSCLC
NCI-H522 lung = tested on: NCI-H522 lung
A549/ATCC NSCLC = tested on: A549/ATCC NSCLC
786-0 renal = tested on: 786-0 renal
COLO 205 colon = tested on: COLO 205 colon
DU-145 prostate = tested on: DU-145 prostate
K-562 leukemia = tested on: K-562 leukemia
MALME-3M melanoma = tested on: MALME-3M melanoma
MDA-MB-231 breast = tested on: MDA-MB-231 breast
RXF 393 renal = tested on: RXF 393 renal
SF-268 CNS = tested on: SF-268 CNS
SF-295 CNS = tested on: SF-295 CNS
SF-539 CNS = tested on: SF-539 CNS
UACC-257 melanoma = tested on: UACC-257 melanoma
M14 melanoma = tested on: M14 melanoma

Row | Structure (SMILES) | growth (NCI-H23 lung) | growth (NCI-H226 lung) | growth (NCI-H322M lung) | growth (HOP-62 NSCLC) | growth (NCI-H460 lung) | growth (HOP-92 NSCLC) | growth (NCI-H522 lung) | growth (A549/ATCC NSCLC) | growth (786-0 renal) | growth (COLO 205 colon) | growth (DU-145 prostate) | growth (K-562 leukemia) | growth (MALME-3M melanoma) | growth (MDA-MB-231 breast) | growth (RXF 393 renal) | growth (SF-268 CNS) | growth (SF-295 CNS) | growth (SF-539 CNS) | growth (UACC-257 melanoma) | growth (M14 melanoma)
1 | Oc1cccc(-c2nc(N3CCOCC3)c3c4c(sc3n2)CCCC4)c1 | 56.3% | 61.1% | 56% | 62% | 44.1% | 11.2% | 42.2% | 51.7% | 96.7% | 103% | 37.8% | 69.1% | 49% | 43.2% | 16.3% | 36.8% | 75.6% | 50.6% | 69.7% | 60.7%
2 | CSc1nc(-c2cccc(NC(=O)CCl)c2)c(C#N)c(=O)n1C | 49.1% | 89.2% | 107% | 98.7% | 93.3% | 42.7% | -73.7% (active) | 86.3% | 53% | -20.2% (active) | 77.3% | 11.4% | -72.6% (active) | 65.9% | 63.9% | 61.5% | 98.7% | 38.6% | 63.5% | 56.8%
3 | COc1ccc(-n2nc(C)c3c(Nc4ccc(NC(=O)Nc5cccc(C(F)(F)F)c5)cc4)ncnc32)cc1 | 9.95% (active) | 34.1% | 5.43% (active) | -37.9% (active) | 1.6% (active) | -26.4% (active) | 4.21% (active) | -19.2% (active) | -47.4% (active) | -39.2% (active) | 18.2% | 4.37% (active) | -10.9% (active) | -18.7% (active) | -36% (active) | 22.8% | -44.1% (active) | 2.75% (active) | -1.66% (active) | -0.151% (active)
4 | Cn1cc(-c2nonc2-c2c[nH]c3ccc(F)cc23)c2cccnc21 | 80.7% | 57.3% | 88.1% | 78.9% | 93.9% | 70.6% | 70.2% | 80.4% | 98.1% | 96.5% | 96% | 58% | 93.4% | 78.4% | 72.8% | 78.3% | 78.9% | 88.7% | 89.9% | 90.3%
5 | COc1ccc(-c2nc3ccc(-c4nc5ccc(N6CCN(C)CC6)cc5[nH]4)cc3[nH]2)cc1OC | 62.7% | 54.6% | 96.5% | 76.9% | 103% | 89.8% | 13.7% | 96.1% | 79.1% | 25.5% | 77.6% | 40.5% | 0.551% (active) | 82.9% | 96.6% | 50.6% | 66.6% | 70.5% | 25.2% | 18.3%
6 | C=C1c2nc3ccccc3n2C=C(c2cccc(Cl)c2)N1Cc1ccc(OC)cc1 | 29.4% | 94.1% | 44.6% | 41.2% | 4.58% (active) | 77.9% | -10.9% (active) | 14.3% | 35.5% | 95% | 15.3% | 0.532% (active) | 76.8% | 36.3% | 4.81% (active) | 21.7% | 2.35% (active) | -15% (active) | 34.4% | 22.3%
7 | COc1ccccc1NS(=O)(=O)c1ccc2oc(SC(C)C)nc2c1 | 61% | 53.8% | 99.7% | 97.3% | 77.2% | 79.4% | 65.6% | 75.9% | 64.2% | 109% | 98.9% | 45.8% | 81.7% | 86.5% | 107% | 89.8% | 88.5% | 103% | 71.8% | 110%
8 | CCOc1cc2ncc(C#N)c(Nc3ccc(F)c(Cl)c3)c2cc1NC(=O)CC1CCSS1 (stereo not given) | -50.6% (active) | -50.9% (active) | -74.5% (active) | -66% (active) | -64.4% (active) | -15.3% (active) | -48.6% (active) | -75.6% (active) | 12.1% | -73.5% (active) | -81.5% (active) | -26.4% (active) | -57.8% (active) | -66.4% (active) | -56.5% (active) | -55.2% (active) | -36.8% (active) | -12.6% (active) | -53.6% (active) | -66.8% (active)
9 | C#CCOc1ccc2ncnc(Nc3cccc(CNC(=O)C=C)c3)c2c1 | 104% [8.25 µM] | 77.3% [8.25 µM] | 105% [8.25 µM] | 108% [8.25 µM] | 101% [8.25 µM] | 93.3% [8.25 µM] | 91.9% [8.25 µM] | 102% [8.25 µM] | 93.1% [8.25 µM] | 111% [8.25 µM] | 108% [8.25 µM] | 104% [8.25 µM] | 109% [8.25 µM] | 101% [8.25 µM] | 79.4% [8.25 µM] | 86.2% [8.25 µM] | 102% [8.25 µM] | 99.9% [8.25 µM] | 106% [8.25 µM] | 103% [8.25 µM]
10 | O=[N+]([O-])c1cnc(N2CCN(CC3CC3)CC2)nc1N1CCN(CC2CC2)CC1 | 95.4% | 81.3% | 88.8% | 108% | 102% | 74% | 93.9% | 104% | 94.8% | 97.1% | 101% | 102% | 97.7% | 99.9% | 73.1% | 87.7% | 99.5% | 90.8% | 108% | 98.2%
11 | O=C(N(c1ccccc1)c1ccccc1)n1ccc2nc(Cl)nc(Cl)c21 | 60.8% | 53.9% | 67.9% | 45.5% | 36.1% | 52.3% | 24.9% | 56.2% | 80.1% | 77.7% | 33.8% | 42.8% | 58.6% | 71.4% | 32.7% | 66.3% | 74.1% | 68% | 70.2% | 69.9%
12 | COc1ccc2[nH]cc(-c3noc(C(=O)c4cn(C)c5ccc(F)cc45)n3)c2c1 | 90.2% | 83.5% | 96.1% | 100% | 95.6% | 84.9% | 92.8% | 105% | 103% | 96% | 103% | 101% | 95.5% | 90.1% | 116% | 95.3% | 98.8% | 95.8% | 97.5% | 98.6%
13 | O=S(=O)(Nc1ccc(OC(F)F)cc1)c1ccc(-c2cnc(C3CC3)o2)cc1 | 73.4% | 74.1% | 95.7% | 66.6% | 79.1% | 59.3% | 43% | 60.4% | 84% | 97.2% | 90.5% | 19.8% | 76.5% | 70.2% | 81.9% | 75.4% | 53.3% | 79.2% | 75% | 50.9%
14 | Nc1nc2ccc3[nH]ncc3c2c2c1CCCC2 | -19% (active) | 6.29% (active) | 2.32% (active) | 2.81% (active) | 2.07% (active) | -12.6% (active) | -1.98% (active) | 8.61% (active) | 6.18% (active) | -19% (active) | 6.94% (active) | 9.77% (active) | 23% | 4% (active) | -51.1% (active) | -9.66% (active) | 17.1% | -32.9% (active) | 15.6% | 1.67% (active)
15 | CC1=C[C@H]2c3c(c(O)c(O)c4oc5cc(O)ccc5c(=O)c34)[C@H](c3cc(O)c(O)c4oc5cc(O)ccc5c(=O)c34)[C@H]2C(C)(C)C1 | 15.8% | 26.3% | 63.6% | 39.8% | 0.208% (active) | -9.21% (active) | 13.7% | 13.1% | 47.9% | 46.6% | 34.4% | 6.38% (active) | 60.8% | 50.9% | 54.5% | 36% | 21.5% | 20.4% | 62.7% | 38.3%
